# Assay results: PubChem BioAssay (EPA / NIEHS)
# Calls of active or inactive are those of the source. How the source made its calls: active means hit-call score of the fitted dose curve at least 0.9, where 1 is the maximum; inactive means score below 0.9.
# Molecular target: Hepatocyte nuclear factor 3-beta (Homo sapiens) (UniProt Q9Y261)
# Test: ATG_FoxA2_CIS: Attagene CIS-FACTORIAL HepG2 Assay for human Forkhead box A2 (FOXA2) (AID 2282942)
# Conditions: HepG2 cis-reporter transcription factor activity, 24 h; actives raise or lower the signal
# Protocol: ATG_CIS is a cell-based, multiplexed-readout assay that uses HepG2, a human liver cell line, with measurements taken at 24 hours after chemical dosing in a 24-well plate.ATG_FoxA2_CIS is one of 52 assay component(s) measured or calculated from the ATG_CIS assay. It is designed to make measurements of mRNA induction, a form of inducible reporter, as detected with fluorescence intensity signals by Reverse transcription polymerase chain reaction (RT-PCR) and Capillary electrophoresis technology.Data from the assay component ATG_FoxA2_CIS was analyzed into 1 assay endpoint. This assay endpoint, ATG_FoxA2_CIS, was analyzed with bidirectional fitting relative to DMSO as the negative control and baseline of activity. Using a type of inducible reporter, measures of mRNA for gain or loss-of-signal activity can be used to understand the reporter gene at the transcription factor-level as they relate to the gene FOXA2. Furthermore, this assay endpoint can be referred to as a primary readout, because this assay has produced multiple assay endpoints where this one serves a reporter gene function. To generalize the intended target to other relatable targets, this assay endpoint is annotated to the dna binding intended target family, where the subfamily is forkhead box protein.
# Human liver HepG2 cells are transiently transfected with multiple reporter transcription units (MRTUs) in 6-well plates using FuGene 6 reagent (Roche; 3 ml FuGene/1 mg DNA). The MRTU constructs are regulated by a cis-regulating element (promoter). […] A major difference between the CIS and TRANS system is that in CIS activities of endogenous TFs are measured, whereas the TRANS assay evaluates changes in activities of exogenous, chimeric NR-Gal4 proteins. […] At the end of 24 hour incubation, total RNA was isolated using TriZol reagent (Invitrogen). The isolated RNA is then reverse-transcribed using oligo(dT) primer and Mo-MLV reverse transcriptase (Invitrogen) with DNAse I (Ambion) treatment for 30 min. The one-tenth of the produced cDNA was amplified by PCR using Taq DNA polymerase (Invitrogen) and two reporter sequence-specific primers. The PCR products were fluorescently labeled by primer extension with 6-arboxyfluorescein (6-FAM) 5'-labeled reporter sequence-specific primer (2 min at 95 C, 20 s at 68 C and 10 min at 72 C) and these products were digested with 5U of HpaI (New England Biolabs) for 2h at 37 C. The fragments were purified using Qiaquick PCR columns (Qiagen), analyzed on an ABI 3130xL genetic analyzer (Applied Biosystems) with peak positions identified by using a set of X-rhodamine (ROX)-labeled MapMarker1000 molecular weight standards (BioVentures). The raw capillary electrophoresis data was processed using Attagraph software (Attagene).
# Chain of Hepatocyte nuclear factor 3-beta (Homo sapiens) (Q9Y261 whole entry, looked up): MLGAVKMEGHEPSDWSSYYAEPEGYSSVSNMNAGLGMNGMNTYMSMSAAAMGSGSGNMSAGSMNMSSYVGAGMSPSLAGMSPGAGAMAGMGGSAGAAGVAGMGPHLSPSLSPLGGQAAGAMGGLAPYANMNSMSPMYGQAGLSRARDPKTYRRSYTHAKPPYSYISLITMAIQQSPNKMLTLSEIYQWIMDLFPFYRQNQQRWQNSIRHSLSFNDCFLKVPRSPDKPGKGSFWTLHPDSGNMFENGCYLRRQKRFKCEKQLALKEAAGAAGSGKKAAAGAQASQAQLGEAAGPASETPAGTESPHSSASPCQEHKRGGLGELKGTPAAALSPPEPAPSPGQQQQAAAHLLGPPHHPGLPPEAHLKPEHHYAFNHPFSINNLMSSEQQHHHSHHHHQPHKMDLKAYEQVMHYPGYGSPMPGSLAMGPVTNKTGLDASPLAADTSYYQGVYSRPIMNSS
SMILES,outcome,AC50
N#Cc1cccc(C#N)c1,inactive,–
C=CC(=O)OCC(CC)CCCC (stereo not given),inactive,–
CNC(=N[N+](=O)[O-])NCC1CCOC1 (stereo not given),inactive,–
CC1(C)C(=O)NC(=O)NC1=O,inactive,–
CCc1cc(C)cc(CC)c1-c1c(OC(=O)C(C)(C)C)n2n(c1=O)CCOCC2,inactive,–
COC(=O)c1ccccc1S(=O)(=O)NC(=O)Nc1nc(C)cc(C)n1,inactive,–
CCOP(=O)(OCC)OCC,inactive,–
O=CNC(N1CCN(C(NC=O)C(Cl)(Cl)Cl)CC1)C(Cl)(Cl)Cl (stereo not given),inactive,–
O=S(=O)(O)O,inactive,–
N#CC(c1ccccc1)c1ccccc1,inactive,–
COc1ccc(CO)cc1,inactive,–
O=[N+]([O-])C=Cc1ccccc1,–,22.7 µM (active)
NNc1ccccc1,inactive,–
BrCBr,inactive,–
O=C1C=CC(=O)C=C1,inactive,–
CCC(C)c1cc([N+](=O)[O-])cc([N+](=O)[O-])c1OC(=O)C=C(C)C (stereo not given),inactive,–
N#CCCCl,inactive,–
Oc1cc(Cl)ccc1Cl,inactive,–
Oc1ccc(C2(c3ccc(O)cc3)c3ccccc3-c3ccccc32)cc1,inactive,–
O=C(O)C(Br)Br,inactive,–

SMILES,outcome,AC50
C[N+](C)(C)CC(=O)[O-],inactive,–
CCCCCc1cc(O)cc(O)c1,inactive,–
N#Cc1cc(I)c(O)c(I)c1,inactive,–
C=CCN(CC=C)C(=O)C(Cl)Cl,inactive,–
[CH3][Sn]([CH3])([Cl])[Cl],inactive,–
O=P(O)(Oc1ccccc1)Oc1ccccc1,inactive,–
CN1C(=O)CCS(=O)(=O)C1c1ccc(Cl)cc1 (stereo not given),inactive,–
c1cc(OCC2CO2)ccc1Cc1ccc(OCC2CO2)cc1 (stereo not given),inactive,–
O=[N+]([O-])c1ccc(Cl)cc1,inactive,–
CC(=O)c1cc2c(cc1C)C(C)(C)C(C)CC2(C)C (stereo not given),inactive,–
CC(C)[C@@H](C(=O)O[C@@H](C#N)c1cccc(Oc2ccccc2)c1)c1ccc(Cl)cc1,inactive,–
c1ccc(Nc2ccc3ccccc3c2)cc1,inactive,–
C=COCCCl,inactive,–
CCOC(=O)N(C)N=O,inactive,–
CN(N=O)c1ccccc1,inactive,–
CN(C)N,inactive,–
O=C(O)CCl,inactive,–
C[C@]12CC[C@H]3[C@@H](CC[C@@]45O[C@@H]4C(O)=C(C#N)C[C@]35C)[C@@H]1CC[C@@H]2O,inactive,–
O=P1(NCCCl)OCCCN1CCCl (stereo not given),inactive,–
O=[N+]([O-])c1cc(C(F)(F)F)c(Cl)c([N+](=O)[O-])c1Cl,inactive,–
